The values that follow come from PubChem BioAssay (NCI).

Common to all, as to assay: NCI-60 one-dose screen, 48 h (100 = growth as untreated, 0 = no growth, -100 = all killed)
The subject of assay [1] is T-47D breast. The following applies: 10 µM.
The subject of assay [2] is BT-549 breast. Conditions: 10 µM.
Assay [3] has as its system MDA-MB-435 melanoma. The following applies: 10 µM.
The test system of assay [4] is SW-620 colon. The following applies: 10 µM.
Assay [5] deals with MCF7 breast. The following applies: 10 µM unless noted.
In assay [6] the test system is HCT-116 colon. The following applies: 10 µM.
Assay [7] has as its system HCC-2998 colon. The following applies: 10 µM.
Assay [8] relates to KM12 colon. The following applies: 10 µM.

The structures appear in SMILES notation. The panel holds about 83,000 compounds, 20% with a hit somewhere; the sample as a whole holds those more often.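 Cell lines were cultured in 96-well plates, exposed to a single compound concentration, and assessed for percent growth 48 hours later.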 Values without a mark were called inactive. Active and inactive are the calls of the source. The calls were made as follows: active = growth percent below 10; inactive = the rest.

`CC1OC(Oc2c(-c3ccc(O)c(O)c3)oc3cc(O)cc(O)c3c2=O)C(O)C(O)C1O` (stereo unspecified): the growth is 105% in assay [1]; 109% in assay [2]; 111% in assay [3]; 99.8% in assay [4]; 101% in assay [5]; 105% in assay [6]. The values for the growth in assay [7] and in assay [8] were 110% and 102%, respectively.

Consider `C=CCc1cc(C(C)=O)cc(OC)c1O`, for which the growth in assay [1] is 118%; in assay [2], 97.2%; in assay [3] it was 113%; in assay [4], 95.9%; in assay [5], 106%; in assay [6], 102%. The values for the growth in assay [7] and in assay [8] were 96.3% and 96.6%, respectively.

In the case of `O=c1cc(-c2ccccc2)nc2cc(-c3ccco3)[nH]n12`, the growth in assay [1] is 65.4%; in assay [2], 98.3%; in assay [3] it was 41.8%; in assay [4], 81.7%; in assay [5], 28%; in assay [6], 90.3%. Besides, the growth in assay [7] is 91.7%; in assay [8] it was 69.5%.

For the molecule `S=c1[nH]ccn1-c1ccccc1Cl`, the growth is 107% in assay [1]; 117% in assay [2]; 108% in assay [3]; 111% in assay [4]; 99.5% in assay [5]; 107% in assay [6]. Besides, the growth was 113% in assay [7] and 104% in assay [8].

For `C=CCCCCCCCCCOC(C)=O`, the growth is 97.9% in assay [1]; 132% in assay [2]; 110% in assay [3]; 105% in assay [4]; 96.2% in assay [5]; 110% in assay [6]. The growth in assay [7] was 98.4%; in assay [8], 103%.

In the case of `Clc1ccc(-c2n[nH]c3c2Cc2ccccc2-3)cc1Cl`, the growth in assay [1] was 29%; in assay [2], 97.6%; in assay [3], 107%; in assay [4], 111%; in assay [5], 35.4%; in assay [6] it was 90.8%. Moreover, the growth in assay [7] was 92.2%; in assay [8], 102%.

For the molecule `CC1(C)N=C(N)N=C(N)N1c1ccc(Cl)cc1`, the growth in assay [1] is 94.6%; in assay [2], 76%; in assay [3] it was 28.8%; in assay [4] it was 34.3%; in assay [5], 41.1%; in assay [6], 25.1%. In addition, the figures for the growth in assay [7] and in assay [8] were 36.8% and 50.1%, respectively.

Turning to `O=C(O)c1cccc([N+](=O)[O-])c1`, the growth in assay [1] was 109%; in assay [2] it was 108%; in assay [3] it was 111%; in assay [4], 111%; in assay [5], 99.2%; in assay [6], 102%. In addition, the figures for the growth in assay [7] and in assay [8] were 102% and 105%, respectively.

As to `N#Cc1c(N)sc(=S)c2c1CCCC2`, the growth in assay [1] is 95.7%; in assay [2], 98.5%; in assay [3], 109%; in assay [4] it was 112%; in assay [5], 93.3%; in assay [6] it was 104%. Moreover, the growth in assay [7] was 106%; in assay [8], 110%.

For the molecule `Cc1nc2c(ccc3ccccc32)s1`, the growth in assay [1] is 102%; in assay [2] it was 109%; in assay [3], 115%; in assay [4], 107%; in assay [5] it was 99.2%; in assay [6], 103%. Besides, the growth in assay [7] was 75.1%; in assay [8], 117%.

Consider `CN(C)Cc1cc(C(C)(C)CC(C)(C)C)ccc1O`, for which the growth was 86.4% in assay [1]; 100% in assay [2]; 107% in assay [3]; 109% in assay [4]; 95.4% in assay [5]; 89.3% in assay [6]. Besides, the values for the growth in assay [7] and in assay [8] were 96.5% and 104%, respectively.

As for `CC(=O)OC(OC(C)=O)C1CCCO1` (stereo unspecified), the growth is 101% in assay [1]; 95.8% in assay [2]; 108% in assay [3]; 107% in assay [4]; 92.1% in assay [5]; 91.3% in assay [6]. Further, the growth in assay [8] is 101%.

For the molecule `C=CCNc1ccccc1`, the growth in assay [1] is 103%; in assay [2], 99%; in assay [3], 119%; in assay [4], 106%; in assay [5] it was 87.4%; in assay [6], 92.4%. The growth in assay [8] was 109%.

Regarding `CN(C)C(=O)Oc1cccc([N+](C)(C)C)c1`, the growth in assay [1] is 99.8%; in assay [2], 112%; in assay [3], 105%; in assay [4], 108%; in assay [5] it was 87%; in assay [6] it was 109%. For the same molecule, the growth in assay [8] is 102%.

For the molecule `Cn1cnc2nc(Cl)nc(Cl)c21`, the growth was 56.7% in assay [1]; -28.5% (active) in assay [2]; -20.5% (active) in assay [3]; 22.2% in assay [4]; 16.7% in assay [5]; 3.41% (active) in assay [6]. The growth in assay [8] is -40.8% (active).

Take `CCNCCCCNCCCCNCCCCNCCCCNCC`: the growth in assay [1] is 72.2%; in assay [2], 123%; in assay [3], 50.2%; in assay [4], 68.3%; in assay [5], 101%; in assay [6] it was 92.6%. Moreover, the growth in assay [7] is 101%; in assay [8], 62.1%.

Consider `COc1ccccc1N=Nc1c(O)ccc2cc(S(=O)(=O)O)ccc12`, for which the growth is 91.4% in assay [1]; 99.4% in assay [2]; 108% in assay [3]; 103% in assay [4]; 93.2% in assay [5]; 103% in assay [6]. The growth is 96.3% in assay [7] and 104% in assay [8].

Turning to `COc1ncnc2c1cnn2C`, the growth in assay [1] was 97.1%; in assay [2] it was 95.4%; in assay [3] it was 107%; in assay [4] it was 105%; in assay [5], 101%; in assay [6], 103%. Further, the growth in assay [8] was 103%.

For `Cc1ccc(C(=O)c2ccccc2)c(C)c1`, the growth in assay [1] was 96.4%; in assay [2], 99.6%; in assay [3], 118%; in assay [4], 98.7%; in assay [5] it was 101%; in assay [6] it was 94.8%. Further, in assay [8], the growth is 107%.
